# Assay outcomes deposited in PubChem by National Center for Advancing Translational Sciences (NCATS).
# Sfp inh: inhibitors of Bacillus subtilis Sfp phosphopantetheinyl transferase; Q9F4F7; Biochemical Sfp PPTase activity, qHTS; Potency, µM, most hits filed as inhibitors; 3.5% of 310,000 active;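 note: the enzyme is Sfp with the accession as filed and its product quenches rhodamine fluorescence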
#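 Fluorescence-quenching assay with 15 nM Sfp, 5 uM rhodamine-CoA and 12.5 uM BHQ-2-labelled ybbR peptide in pH 7.6 Hepes/MgCl2 buffer. Enzyme was pre-incubated with compound for 15 min at room temperature. Rate was taken from the 30-min fluorescence change (525/598 nm).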
# G9a block: inhibitors of human histone lysine methyltransferase G9a. Q96KQ7. Potency, µM (doses to about 102 µM), usual class: inhibitors. 8.8% of 350,000 active. G9a H3K9 monomethylation, AlphaScreen, 2 h; note: nearly all actives have a fitted effect of over 75% in size
# Target sequence (Q96KQ7 913-1193 limits assumed): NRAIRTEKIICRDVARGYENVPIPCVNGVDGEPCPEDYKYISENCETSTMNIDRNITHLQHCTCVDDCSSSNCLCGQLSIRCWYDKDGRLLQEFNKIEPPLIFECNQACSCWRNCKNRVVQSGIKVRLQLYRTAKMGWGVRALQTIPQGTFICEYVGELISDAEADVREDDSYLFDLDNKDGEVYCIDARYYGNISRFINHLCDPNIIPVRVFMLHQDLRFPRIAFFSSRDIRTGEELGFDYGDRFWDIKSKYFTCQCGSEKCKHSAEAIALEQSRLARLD
#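 Enzyme 20 nM + cpd, 15 min RT; add b-H3K9 pep 500 nM / SAM 20 uM; 2 h RT; anti-H3K9me1 Ab 0.5 ug/mL + SA donor / anti-rabbit acceptor beads 20 ug/mL each, 10 min; AlphaScreen read.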
# ALOX12 inh: ALOX12 (human) lipoxygenase inhibition; P18054; purified 12hLO, xylenol orange hydroperoxide absorbance; Potency, µM (top dose mostly 108 µM), most hits filed as inhibitors; 1.1% of 580,000 active; AID 1671190
#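 Hydroperoxide product was detected by ferrous iron/xylenol orange as the 573 to 405 nm absorbance ratio. Arachidonic acid at 40 uM (final) was turned over for 30 min at room temperature by 150 nM human 12hLO, pH 7.0 Hepes buffer, after 15 min compound preincubation.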
# BAZ2B inh: inhibitors of human BAZ2B bromodomain; AID 504333; 4.4% of 360,000 active; AlphaScreen BAZ2B-H3K14Ac peptide displacement; Potency, µM (titrated, usually from 114 µM), usual class: inhibitors; note: nearly all actives have a fitted effect of over 60% in size
#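 Multi-concentration screen (max 110 uM) measuring displacement of acetylated histone H3 peptide from BAZ2B by AlphaScreen, using 50 nM protein, 50 nM peptide and 10 ug/mL streptavidin donor plus Ni-chelate acceptor beads.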
# JMJD2A Tudor: JMJD2A Tudor domain (human) inhibition; AlphaScreen JMJD2A-Tudor / H3K4me3 peptide binding; 4.4% of 390,000 active; Potency, µM (highest dose often 114 µM), most hits filed as inhibitors; note: nearly all actives have a fitted effect of over 50% in size
# HP1b chromo inh: inhibitors of HP1-beta chromodomain binding to methylated histone tails; AID 540317; Potency, µM (titrated, usually from 114 µM), actives largely listed as inhibitors; AlphaScreen HP1-beta / biotin-H3K9me3 peptide binding; P83916; 0.56% of 390,000 active; note: nearly all actives have a fitted effect of over 70% in size
# Target sequence (P83916 whole entry, looked up): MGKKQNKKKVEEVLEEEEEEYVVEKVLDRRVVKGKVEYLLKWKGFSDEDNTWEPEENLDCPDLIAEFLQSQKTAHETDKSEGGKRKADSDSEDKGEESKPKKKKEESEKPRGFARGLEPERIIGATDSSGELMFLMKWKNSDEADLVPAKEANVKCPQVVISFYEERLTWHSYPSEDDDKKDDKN
#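 AlphaScreen: HP1-beta (50 nM) preformed 30 min with biotin-H3(1-18)K9me3 peptide (50 nM) in PBS pH 7.4, 0.01% Tween-20. Compound added for 30 min at RT, then streptavidin donor/nickel chelate acceptor beads (10 ug/mL) for 30 min.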
# Numbers stand for hits; 0 = inactive; ? = inconclusive; - = not tested or not shown; ! = not active in a repeat; [ ] = dose if it differs, or a comment. Hits are enriched below; roughly 8.7% of the tested compounds scored in any of these assays. Calls come from the whole dose curve; as a rule, active = well fitted curve in the direction sought with a large enough effect; inconclusive = small, poorly fitted or top-dose-only effect, or another doubt; inactive = no such curve, though single readings can be large; an effect the other way counts as inactive or inconclusive.
SMILES,Sfp inh,G9a block,ALOX12 inh,BAZ2B inh,JMJD2A Tudor,HP1b chromo inh
COc1ccccc1N1CCN(/N=C/c2cccc(O)c2)CC1,0,0,0,71µM,0,0
CCCNC(=O)CC1CCCN(c2cn[nH]c(=O)c2)C1 (stereo not drawn),-,-,0,-,-,-
O=C(O)/C=C/c1cccc(OCc2ccccc2)c1,0,0,0,0,0,0
COc1ccc(Cc2nnc(NS(=O)(=O)c3ccc(Cl)cc3)s2)cc1OC,0,32µM,?,?,0,0
Cc1cnc(C=NNC(N)=S)c2cccc(N)c12,-,-,?,-,50.1µM,?
CCOc1ccc(-c2nc(-c3ccccc3)c(-c3ccccc3)[nH]2)cc1OCC,-,0,0,0,0,0
CCN1C(=O)S/C(=C\c2ccc(N3CCOCC3)cc2C)C1=O,0,?,0,0,0,0
CCCN1CCN(CC(=O)Nc2nnc(C)s2)CC1,0,-,0,0,0,0
O=C(CCN1CCOCC1)c1ccc2c(c1)OCCO2,0,8.9µM,0,0,0,0
CCOC(=O)N1CCN(S(=O)(=O)c2ccc(C(=O)Nc3nc4ccccc4s3)cc2)CC1,0,50µM,0,0,0,0
CCN(C(=O)c1sc2nc3n(c(=O)c2c1C)CCCCC3)c1ccc(OC)cc1,-,5.6µM,0,35µM,79µM,0
COc1ccc(C(=O)NC2=Nc3ccccc3N=C(C)C2c2ccccc2)cc1 (stereo not drawn),0,?,?,0,0,0
CCN(CC)C(=O)C1CCCN(Cc2ccc(N(C)C)cc2)C1 (stereo not drawn),0,14µM,0,32µM,45µM,?
CC(OC(=O)c1ccccc1O)C(=O)Nc1ccc2c(c1)OCO2 (stereo not drawn),-,-,0,-,-,-
COc1ccc(OC)c(CN2CCN(Cc3cc(=O)oc4cc(O)ccc34)CC2)c1,0,35µM,0,0,0,0
Cc1ccc(-c2cc(C(=O)Nc3ccc(C#N)cc3)c3ccccc3n2)o1,-,-,12.6µM,-,-,-
CC(=O)N[C@H]1C[C@@H](c2nc(-c3ccc4c(c3)OCO4)no2)N(C)C1,-,-,0,-,-,-
COc1ccc(-c2nnc(NC(=O)C3CCCN3S(=O)(=O)c3cccs3)o2)cc1 (stereo not drawn),-,0,0,50.1µM,?,0
NC(=O)c1sc2nc3c(cc2c1N)CCCCCC3,32µM,50µM,0,0,0,0
Cc1cccc(OCC(=O)Nc2ccc(S(=O)(=O)N3CCCC3)cc2)c1,?,32µM,?,0,0,0
COCc1cccc(-c2n[nH]c3c2CC(=O)N(Cc2ccccc2)C3)c1,-,-,0,-,-,-
Cc1cc(C)c(Cn2cnc3ccccc32)c(C)c1,0,44.7µM,0,0,0,0
O=C(Nc1ccc2c(c1)OCO2)Nc1ccccc1F,0,0,0,0,0,0
COc1cc(-c2nc(Cc3c(F)cccc3Cl)no2)cc(OC)c1OC,0,?,0,50.1µM,0,0
Cc1ccc(NC(=S)NCCSc2ccc(Cl)cc2)cc1,0,0,39.8µM,0,0,0
SMILES,Sfp inh,G9a block,ALOX12 inh,BAZ2B inh,JMJD2A Tudor,HP1b chromo inh
CC(=O)C1=C(C)NC(SCSc2ccccc2)=C(C#N)C1c1cccnc1 (stereo not drawn),0,?,-,0,0,0
CC1(C)CCc2cc(-c3ccnc(=S)[nH]3)ccc2O1,0,?,?,0,?,0
CC1CCC2(CC1)NC(=O)N(CC(=O)NCCCc1ccccc1)C2=O (stereo not drawn),-,-,0,-,-,-
CCOc1ccc(Nc2nc(Cc3nnc(SCC(=O)NC4CCCCC4)n3C)cs2)cc1,0,0[12.7 µM],0,50µM,56µM,0
Nc1cc(S(=O)(=O)c2ccc(N3CCCCC3)c(N)c2)ccc1N1CCCCC1,-,-,0,-,-,-
O=C(Cc1ccc(F)cc1)N1CCC2(CC1)COc1ccccc1[S+](=O)([O-])N2,-,-,0[6.33 µM],-,-,-
